# Measurements: article PMC7862700, “An all-to-all approach to the identification of sequence-specific readers for epigenetic DNA modifications on cytosine”
# Columns and labels:
# Assay in all cases: DAPPL (digital affinity profiling via proximity ligation, sequencing); 10 mM Tris-HCl pH 7.5, 50 mM NaCl, 1 mM DTT, 4% glycerol, room temperature, 30 min; GST-TFs on glutathione beads, 16-mer random dsDNA library, 0.1% formaldehyde crosslink after washing; high values mean tight binding
# FEV = target: T1, FEV (Homo sapiens, UniProt Q99581 1-238); settings: protein: recombinant; tags: N-terminal GST; dsDNA, one strand shown
# T1 sequence: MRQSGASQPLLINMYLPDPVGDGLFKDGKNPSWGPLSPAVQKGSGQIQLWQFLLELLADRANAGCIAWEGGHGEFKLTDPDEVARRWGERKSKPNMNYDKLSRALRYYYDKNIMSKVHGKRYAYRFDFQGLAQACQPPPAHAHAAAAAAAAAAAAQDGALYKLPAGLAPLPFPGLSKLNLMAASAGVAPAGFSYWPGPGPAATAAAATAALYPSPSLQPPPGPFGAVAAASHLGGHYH
# How it was run: (§1)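 Sequencing on an Illumina NextSeq500 followed washing, crosslinking with 0.1% formaldehyde, proximity ligation (BsaI/T4 ligase, 1 h, 37 °C) and PCR amplification of pools that had been incubated for 30 min at room temperature with 200 nmole of a random double-stranded 16-mer DNA library in Tris/NaCl/DTT/glycerol buffer. Each pool held DNA-barcoded human transcription factors, expressed in yeast as GST fusions and captured on glutathione beads, plus a tag-only sample. Binding signal is a hexamer's read frequency for a factor divided by its frequency in the tag-only sample.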
# ETV5 = ETV5 (Homo sapiens, UniProt P41161 1-510); settings: protein: recombinant; tags: N-terminal GST; dsDNA, one strand shown
# ETV5, sequence (P41161 whole entry): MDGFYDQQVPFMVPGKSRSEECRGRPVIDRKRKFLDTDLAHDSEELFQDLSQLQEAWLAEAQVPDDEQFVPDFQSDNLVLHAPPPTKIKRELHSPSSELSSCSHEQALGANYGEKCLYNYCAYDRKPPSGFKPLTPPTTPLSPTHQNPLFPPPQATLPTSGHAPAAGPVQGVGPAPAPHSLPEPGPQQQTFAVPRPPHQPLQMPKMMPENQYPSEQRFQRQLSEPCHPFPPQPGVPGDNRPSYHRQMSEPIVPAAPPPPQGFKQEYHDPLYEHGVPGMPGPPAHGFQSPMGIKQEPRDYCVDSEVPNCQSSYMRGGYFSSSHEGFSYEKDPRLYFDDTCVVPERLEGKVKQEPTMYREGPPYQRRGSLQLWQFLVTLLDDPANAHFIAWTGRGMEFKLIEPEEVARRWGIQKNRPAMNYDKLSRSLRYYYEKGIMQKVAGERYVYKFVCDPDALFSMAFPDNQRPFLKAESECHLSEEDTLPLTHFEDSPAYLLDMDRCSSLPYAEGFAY
# How it was run: as §1
# HSF1 = HSF1 (Homo sapiens, UniProt Q00613 1-529); settings: protein: recombinant; tags: N-terminal GST; chain copies: 3; dsDNA, one strand shown
# HSF1, sequence (Q00613 whole entry): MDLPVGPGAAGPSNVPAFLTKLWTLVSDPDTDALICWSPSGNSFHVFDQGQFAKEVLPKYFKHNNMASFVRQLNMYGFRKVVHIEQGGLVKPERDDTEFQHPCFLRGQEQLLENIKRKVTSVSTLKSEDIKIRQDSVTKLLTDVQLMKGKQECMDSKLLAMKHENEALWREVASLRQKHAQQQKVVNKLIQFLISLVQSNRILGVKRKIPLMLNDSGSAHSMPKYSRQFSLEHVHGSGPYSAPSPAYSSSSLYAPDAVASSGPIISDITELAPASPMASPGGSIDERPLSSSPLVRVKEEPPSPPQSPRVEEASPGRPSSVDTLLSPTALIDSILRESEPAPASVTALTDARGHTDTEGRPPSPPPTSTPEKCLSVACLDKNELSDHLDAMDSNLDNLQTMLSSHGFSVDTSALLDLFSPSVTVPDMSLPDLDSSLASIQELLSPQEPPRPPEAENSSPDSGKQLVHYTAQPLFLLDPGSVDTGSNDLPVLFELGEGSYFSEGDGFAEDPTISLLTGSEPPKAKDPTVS
# How it was run: as §1
# SPIC = target: T2, SPIC (Homo sapiens, UniProt Q8N5J4 1-248); settings: protein: recombinant; tags: N-terminal GST; dsDNA, one strand shown
# T2 sequence: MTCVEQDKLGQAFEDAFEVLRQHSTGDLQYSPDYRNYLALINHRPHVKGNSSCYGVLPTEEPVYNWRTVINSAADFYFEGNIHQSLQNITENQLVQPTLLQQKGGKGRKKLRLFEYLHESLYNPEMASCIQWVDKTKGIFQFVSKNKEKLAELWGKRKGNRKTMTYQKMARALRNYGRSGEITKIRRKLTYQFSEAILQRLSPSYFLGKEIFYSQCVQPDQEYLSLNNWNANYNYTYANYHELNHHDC
# How it was run: as §1
# ELF4 = ELF4 (Homo sapiens, UniProt Q99607 1-663); settings: protein: recombinant; tags: N-terminal GST; dsDNA, one strand shown
# ELF4, sequence (Q99607 whole entry): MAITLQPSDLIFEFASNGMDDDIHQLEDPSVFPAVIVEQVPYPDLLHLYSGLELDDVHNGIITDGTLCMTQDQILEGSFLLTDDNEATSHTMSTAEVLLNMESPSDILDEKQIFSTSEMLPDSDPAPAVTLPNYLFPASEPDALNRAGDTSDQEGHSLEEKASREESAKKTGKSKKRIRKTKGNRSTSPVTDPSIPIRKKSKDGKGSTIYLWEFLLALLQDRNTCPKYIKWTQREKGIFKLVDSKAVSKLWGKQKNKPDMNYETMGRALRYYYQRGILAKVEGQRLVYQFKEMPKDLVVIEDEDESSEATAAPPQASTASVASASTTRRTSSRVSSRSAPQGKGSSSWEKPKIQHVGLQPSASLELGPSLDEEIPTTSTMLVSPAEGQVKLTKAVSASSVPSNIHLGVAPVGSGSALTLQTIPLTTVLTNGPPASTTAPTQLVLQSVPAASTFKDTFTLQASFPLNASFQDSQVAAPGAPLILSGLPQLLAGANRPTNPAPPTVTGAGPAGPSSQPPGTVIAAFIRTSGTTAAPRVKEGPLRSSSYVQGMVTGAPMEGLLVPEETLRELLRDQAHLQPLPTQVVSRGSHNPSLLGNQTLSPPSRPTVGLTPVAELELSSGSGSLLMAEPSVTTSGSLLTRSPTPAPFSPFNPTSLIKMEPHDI
# How it was run: as §1
# ELK4 = target: T3, ELK4 (Homo sapiens, UniProt P28324-2 1-405); settings: protein: recombinant; tags: N-terminal GST; dsDNA, one strand shown
# T3 sequence: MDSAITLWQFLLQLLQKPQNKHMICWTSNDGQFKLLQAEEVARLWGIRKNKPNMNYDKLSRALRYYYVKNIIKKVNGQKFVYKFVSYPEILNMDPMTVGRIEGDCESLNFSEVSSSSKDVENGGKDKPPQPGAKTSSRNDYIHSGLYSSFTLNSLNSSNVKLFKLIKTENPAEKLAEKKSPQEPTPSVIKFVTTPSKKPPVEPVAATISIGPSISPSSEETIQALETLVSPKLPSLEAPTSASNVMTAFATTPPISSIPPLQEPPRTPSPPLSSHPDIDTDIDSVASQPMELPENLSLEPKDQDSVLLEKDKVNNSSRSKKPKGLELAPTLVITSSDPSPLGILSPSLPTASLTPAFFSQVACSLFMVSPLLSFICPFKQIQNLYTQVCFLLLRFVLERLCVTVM
# How it was run: as §1
# ETV2 = target: T4, ETV2 (Homo sapiens, UniProt O00321 1-342); settings: protein: recombinant; tags: N-terminal GST; dsDNA, one strand shown
# T4 sequence: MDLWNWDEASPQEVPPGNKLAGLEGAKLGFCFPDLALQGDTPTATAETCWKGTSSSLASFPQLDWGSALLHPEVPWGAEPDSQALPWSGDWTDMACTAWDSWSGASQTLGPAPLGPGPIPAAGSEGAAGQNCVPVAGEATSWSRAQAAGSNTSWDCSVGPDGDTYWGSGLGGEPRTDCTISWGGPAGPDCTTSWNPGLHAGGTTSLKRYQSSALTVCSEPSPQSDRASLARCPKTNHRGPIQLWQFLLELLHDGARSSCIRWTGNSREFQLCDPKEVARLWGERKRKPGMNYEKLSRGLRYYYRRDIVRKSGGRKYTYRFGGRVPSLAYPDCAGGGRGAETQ
# How it was run: as §1
# ELF3 = target: T5, ELF3 (Homo sapiens, UniProt P78545 1-371); settings: protein: recombinant; tags: N-terminal GST; dsDNA, one strand shown
# T5 sequence: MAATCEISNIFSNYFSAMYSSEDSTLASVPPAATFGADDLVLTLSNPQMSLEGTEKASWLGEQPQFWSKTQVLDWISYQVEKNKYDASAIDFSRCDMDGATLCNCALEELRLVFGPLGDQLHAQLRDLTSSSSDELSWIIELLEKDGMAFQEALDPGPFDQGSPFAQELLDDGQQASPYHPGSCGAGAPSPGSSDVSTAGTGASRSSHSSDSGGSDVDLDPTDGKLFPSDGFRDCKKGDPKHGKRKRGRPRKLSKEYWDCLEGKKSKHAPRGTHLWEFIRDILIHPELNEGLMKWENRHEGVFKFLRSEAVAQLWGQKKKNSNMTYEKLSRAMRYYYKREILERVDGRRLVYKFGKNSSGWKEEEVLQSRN
# How it was run: as §1
# CRX = CRX (Homo sapiens, UniProt O43186 1-299); settings: protein: recombinant; tags: N-terminal GST; dsDNA, one strand shown
# CRX, sequence (O43186 whole entry): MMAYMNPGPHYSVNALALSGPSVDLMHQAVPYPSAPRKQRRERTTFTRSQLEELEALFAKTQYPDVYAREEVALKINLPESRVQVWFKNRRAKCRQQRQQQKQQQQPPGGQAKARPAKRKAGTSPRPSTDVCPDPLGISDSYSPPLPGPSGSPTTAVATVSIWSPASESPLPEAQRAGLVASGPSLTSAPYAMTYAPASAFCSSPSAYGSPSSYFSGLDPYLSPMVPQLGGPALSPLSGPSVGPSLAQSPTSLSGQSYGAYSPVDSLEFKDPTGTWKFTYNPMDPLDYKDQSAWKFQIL
# How it was run: as §1
sequence,measurement,setting,value
TAATCA,binding signal,FEV,"1.13 fold enrichment (6-mer frequency, TF over GST control)"
same,binding signal,ETV5,"1.18 fold enrichment (6-mer frequency, TF over GST control)"
same,binding signal,HSF1,"1.64 fold enrichment (6-mer frequency, TF over GST control)"
same,binding signal,SPIC,"1.26 fold enrichment (6-mer frequency, TF over GST control)"
same,binding signal,ELF4,"1.11 fold enrichment (6-mer frequency, TF over GST control)"
same,binding signal,ELK4,"1.32 fold enrichment (6-mer frequency, TF over GST control)"
same,binding signal,ETV2,"1.27 fold enrichment (6-mer frequency, TF over GST control)"
same,binding signal,ELF3,"1.18 fold enrichment (6-mer frequency, TF over GST control)"
same,binding signal,CRX,"2.51 fold enrichment (6-mer frequency, TF over GST control)"
